Compound activity deposited in PubChem by National Center for Advancing Translational Sciences (NCATS).
A selection: hits, their analogues and other compounds. The true share with any hit is near 9.3%.
Vaccinia mCherry: qHTS for Stage-Specific Inhibitors of Vaccinia Orthopoxvirus: mCherry Reporter Primary qHTS | Potency, µM (highest dose often 36.5 µM), usual class: inhibitors | 0.63% of 310,000 active | Vaccinia virus mCherry reporter infection, fluorescence; calls by dose curve; tested in A549 cells; further: nearly all actives have a fitted effect of over 35% in size
HCMV antiviral: qHTS Assay for inhibitors of the human cytomegalovirus (HCMV); activity change, negative = inhibition, % at 57.5 µM; AID 1259415, 2018; 4.5% of 410,000 active; HFF cells, HCMV-luciferase reporter, 72 h; active compounds read low; in the data active means activity change below about -60%; inconclusive means no clear call, values can overlap the other calls; inactive means above about -39%
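Two-dose cell screen: HFF monolayers treated with compounds and infected with luciferase-expressing HCMV at 1 PFU/cell, 72 h at 37C, then lysed for luciferase measurement.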
FMDV antiviral: High Throughput Screening for Foot and Mouth Disease Virus Antivirals. Potency, µM (highest dose often 57.9 µM), usual class: inhibitors. AID 1159524, 2015. FMDV antiviral cell-based qHTS. 1.2% of 410,000 active; calls by dose curve; tested in HEK293T cells; further: read-out not given here; nearly all actives have a fitted effect of over 45% in size
Sm TGR block: qHTS Assay for the Inhibitors of Schistosoma Mansoni Peroxiredoxins | Potency, µM (doses to about 114 µM), actives largely listed as inhibitors | purified TGR, DTNB reduction, TNB absorbance 405 nm | Schistosoma mansoni thioredoxin glutathione reductase (TGR), Q962Y6 | 3% of 360,000 active; further: nearly all actives have a fitted effect of over 60% in size
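Kinetic colorimetric format: TGR-catalysed, NADPH-driven DTNB reduction monitored via TNB absorbance. Enzyme dispensed at 20 nM; compound exposure 15 min at room temperature before reaction start.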
HCV inhibitor: qHTS Assay for Inhibitors of Hepatitis C Virus (HCV); Huh7.5.1 HCVcc-Cre infection, luciferase reporter, 44 h; Potency, µM (highest dose often 41.8 µM), actives largely listed as inhibitors; 3.4% of 340,000 active
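After 44 h co-culture of compound, cells and HCVcc-Cre (~0.5 moi), substrate is added for 15 min at room temperature and luciferase measured over 15 sec. Cells were seeded at 1,000/well and pre-cultured 4 h.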
VACV Venus inh: qHTS for Stage-Specific Inhibitors of Vaccinia Orthopoxvirus: Venus Reporter Primary qHTS; Vaccinia virus Venus reporter expression, fluorescence; Potency, µM (doses to about 36.5 µM), hits mostly inhibitors; 0.46% of 330,000 active; AID 720580, 2013; calls by dose curve; tested in A549 cells; further: nearly all actives have a fitted effect of over 30% in size
A number is an active result; i = inactive; ? = inconclusive; nt = no result shown; ! = a repeat was not active; [ ] = another dose, or the depositor's remark. Unless noted, the call rests on the fitted dose curve; in most records, active means well fitted curve in the direction sought with a large enough effect; inconclusive means small, poorly fitted or top-dose-only effect, or another doubt; inactive means no such curve, though single readings can be large; an effect the other way counts as inactive or inconclusive.

SMILES	Vaccinia mCherry	HCMV antiviral	FMDV antiviral	Sm TGR block	HCV inhibitor	VACV Venus inh
CC(=O)Nc1ccccc1-c1nc2ccccc2n(C(C)C(=O)Nc2cc(Cl)ccc2C)c1=O (stereo not given)	i	i	i	i	nt	i
COc1cccc(C(=O)NCCCNC(=O)c2cccc(OC)c2)c1	i	i	i	i	i	i
O=C(C=Cc1cccnc1)c1ccccc1	i	i	32µM	nt	?	i
CCOc1cc(/C=C2\C(=O)N(Cc3ccc(C)cc3)C(C)=C2C(=O)OC)ccc1O	nt	i	35µM	22µM	i	i
O=C(OCc1c(F)cccc1Cl)c1cnc(Cl)c(Cl)c1	i	i	i	i	10µM	i
CCn1c(SCC(=O)c2ccc3c(c2)OCCO3)nnc1-c1ccco1	i	i	i	22.4µM	i	i
CCOC(=O)C1(Cc2ccccc2C)CCCN(S(=O)(=O)c2cccnc2)C1 (stereo not given)	i	-93	i	i	i	i
Oc1ccc(CN2CCC(Cc3ccccc3)CC2)c2cccnc12	i	-101.0	?	7.94µM	?	?
Cn1c(Cl)nc2c1c(=O)n(Cc1cccc(Br)c1)c(=O)n2C	nt	i	i	i	13µM	nt
CCN1C=CC(=C2C(=O)c3ccccc3C2=O)C=C1	nt	-89	4.5µM	i	i	nt
COc1cc(/C=C/c2ccc3cccc(O)c3n2)c(Br)cc1O	nt	-98	nt	i	nt	nt
O=C1C(=Cc2ccccc2[N+](=O)[O-])Cc2ccccc21	?	-96	?	nt	nt	?
CCCCCCn1c(NCC)nc2c1c(=O)n(C)c(=O)n2C	nt	-89	?	i	5.6µM	?
O=C(Nc1ccc(-c2ccccc2)cc1)c1ccco1	i	-64.1	i	i	i	i
CO[C@@]1(NC(=O)Cc2cccs2)C(=O)N2C(C(=O)O)=C(COC(N)=O)CS[C@@H]21	i	nt	i	35µM	?	i
Cc1cc(Br)ccc1NC(=O)CCNS(=O)(=O)c1cccc2nonc12	i	i	i	i	nt	i
Cc1cc(NS(=O)(=O)c2ccc(NC(NC(=O)C(C(F)(F)F)C(F)(F)F)(C(F)(F)F)C(F)(F)F)cc2)no1	nt	nt	i	13µM	i	i
COc1ccc(C(=O)Nc2ccc3[nH]ccc3c2)cc1OC	i[7.34 µM]	i	i	nt	?	i[7.34 µM]
CC(=O)COc1ccc2c(c1C)O/C(=C\c1ccco1)C2=O	nt	i	i	20µM	?	nt
CCCN1CCN(CCCNC(=O)c2cc3c(=O)n(CC)c4ccccc4c3s2)CC1	i	?	i	i	nt	i
COc1ccccc1NS(=O)(=O)c1ccc(/C=C/C(=O)N2CCN(C(C)=O)CC2)cc1	nt	i	i	i	i	nt
COc1cccc(/C=N/Nc2ncnc(Cl)c2N)c1O	3.5µM	-97	i	i	5.6µM	5µM
C=CCn1cc(C(=O)NCc2cccnc2)c(=O)c2cc(S(=O)(=O)N(CC)CC)ccc21	i	-60.9	i	i	i	i
O=C1Cc2cc(S(=O)(=O)N3CCN(c4ccc(O)cc4)CC3)ccc2N1	nt	i	i	nt	nt	nt
COc1cc(NC(=O)c2ccc(S(=O)(=O)N(C)c3ccccc3)cc2)cc(OC)c1	i	-79	i	nt	11µM	i
SMILES	Vaccinia mCherry	HCMV antiviral	FMDV antiviral	Sm TGR block	HCV inhibitor	VACV Venus inh
CCOCCCn1c(SCC(=O)Nc2cccc(S(=O)(=O)NC3=NCCCCC3)c2)nc2ccccc2c1=O	nt	i	i	i	i	nt
CCN(CC)CCCN(C(=O)c1cccc(C)c1)c1nc(-c2ccc(OC)cc2)cs1	nt	-94.7	i	i	i	nt
Cc1ccc(-n2nc3c(N4CCC(C(=O)NCc5ccc(C)o5)CC4)nnc(C)c3c2C)cc1	nt	-67.4	i	i	?	nt
COc1ccc(C(=O)Nc2c3c(nn2C(C)(C)C)CS(=O)(=O)C3)cc1OC	i	?	i	i	i	i
COc1ccc(Cc2nc3ccc(C(=O)N4CCCN(C=O)CC4)cc3o2)cc1	i[7.34 µM]	i	i	i	i	i[7.34 µM]
Cc1ccc(OCC(=O)NN=C2c3ccccc3-c3ccccc32)cc1	nt	i	i	i	14.1µM	nt
C/C(=N\NC(N)=S)c1ccc2c(c1)OCCO2	?	i	i	i	?	?
Cc1ccc(C(=O)N2CCCN(c3nc4cc5c(cc4cc3C#N)OCO5)CC2)cc1	?	i	i	i	?	i
CCOC(=O)C1(C(N)=O)OC1(c1ccc(Cl)cc1)c1ccccc1Cl (stereo not given)	i	i	i	nt	i	i
CCCCNC(=O)c1cnn2c(C)c(Cc3c(C)cc(C)cc3C)c(C)nc12	i	i	15.8µM	i	nt	?
COc1ccc(Cl)cc1NC(=O)NCCN1CCNC1=O	i	i	i	?	i	i
CN(C)CCCNS(=O)(=O)c1ccc(N2CCC(c3ccc(Cl)cc3)=N2)cc1	nt	-102	nt	?	4µM	nt
COc1ccccc1-c1cc(C(F)(F)F)nc(S(=O)(=O)CCCC(=O)Nc2cc(C)on2)n1	i	-96.0	12.6µM	i	i	?
CCc1nc(N)nc(N)c1-c1ccc(Cl)cc1	8.9µM!	-99	i	i	?	?
COc1ccc(OC(=O)N2CCOCC2)cc1	nt	i	i	i	i	nt
Cc1[nH]c2ccccc2c1C(=O)CN1CCN(C2CCCCC2)CC1	nt	nt	nt	39.8µM	?	nt
Cc1cc(C)cc(NC(=O)C2CCCN(S(=O)(=O)c3cnc[nH]3)C2)c1 (stereo not given)	i	i	i	i	i	i
O=C(NCCc1c[nH]c2ccccc12)c1cccc(S(=O)(=O)Nc2ccccc2Cl)c1	?	-99.8	i	i	i	i
O=c1[nH][nH]c2c1[C@H](c1ccc(Cl)cc1)O[C@H](C1CC1)C2	i	i	i	nt	nt	i
